{"source": "PubChem BioAssay AID463173", "about": "(ICCB-Longwood Screening Facility, Harvard Medical School, 2010)", "note": "The whole screen tested about 52,000 compounds, of which about 4,300 (8.3%) were called active. This excerpt belongs to a sample that is enriched for actives. Values without a mark were called inactive. No stated cut-off is given here; in the data, active means survival mostly below about 52% (no sharp cut-off); inactive means mostly above about 56%.", "data": [{"system": "DeltatarO mutant", "experiment": "growth inhibition of S. aureus wild type versus tarO mutant, primary screen, teichoic acid synthesis inhibitors, RN4220, OD600 (AID 463173)", "conditions": "OD600, 18 h, active compounds read low, screened at 18.75 µg/mL (by protocol)", "values": [{"smiles": "Cc1ccc(S(=O)(=O)N(C)c2ccc3sc(C)nc3c2)cc1", "survival": "91%"}, {"smiles": "Cc1nn(C)c2c1c(-c1ccccc1)cc(=O)n2CC(=O)NC(C)(C)C", "survival": "113%"}, {"smiles": "Cc1cccn2c(=O)cc(COc3ccc(NC(=O)c4cccc(F)c4)cc3)nc12", "survival": "17% (active)"}, {"smiles": "Cc1ccc(CNC(C)c2ccccc2)s1", "note": "(stereo not given)", "survival": "75%"}, {"smiles": "COc1ccc(-c2nn(C)c3sc(C(=O)N4CCN(c5cccc(C)c5C)CC4)cc23)cc1OC", "survival": "75%"}, {"smiles": "CC(C)c1ccccc1NC(=O)CSc1nnc(COc2ccccc2Cl)o1", "survival": "99%"}, {"smiles": "Cc1cccc(-n2ncc3c(NC4CCCC4)ncnc32)c1", "survival": "69%"}, {"smiles": "Cc1ccc(C)c(CN2C(=O)c3ccccc3S(=O)c3ccc(C(=O)NCc4ccco4)cc32)c1", "note": "(stereo not given)", "survival": "72%"}, {"smiles": "COc1ccc(-n2ccnc(NCc3ccccc3OC)c2=O)cc1", "survival": "89%"}, {"smiles": "CCC(=O)N1CCc2cc(Br)cc(S(=O)(=O)N3CCN(c4ccccc4)CC3)c21", "survival": "73%"}, {"smiles": "Cc1ccc(C#N)c(SCC(=O)O)n1", "survival": "91%"}, {"smiles": "N#C/C(=C/c1ccc(-c2cccc(C(F)(F)F)c2)o1)C(=O)OC1CCCCC1", "survival": "82%"}, {"smiles": "Cc1cccc(N2CCN(C(=O)Cn3cnc4sc(C)c(S(=O)(=O)N5CCN(c6ncccn6)CC5)c4c3=O)CC2C)c1", "note": "(stereo not given)", "survival": "67% (active)"}, {"smiles": "COC(=O)c1ccc(-c2nc3ccc(C)cc3o2)cc1", "survival": "102%"}, {"smiles": "CCCCOC(=O)c1ccc(NC(=O)c2cc(=O)c3ccccc3o2)cc1", "survival": "57%"}, {"smiles": "Cc1nc2ccc(S(=O)(=O)CCC(=O)Nc3ccc(Cl)cc3)cc2s1", "survival": "44%"}, {"smiles": "Cc1cccc(N2CCN(S(=O)(=O)c3c(C)[nH]c(=O)[nH]c3=O)CC2)c1C", "survival": "84%"}, {"smiles": "CCN1CCN(c2c(S(=O)(=O)c3ccc(Cl)cc3)cnc3ccccc23)CC1", "survival": "77%"}, {"smiles": "N#C/C(=C\\c1ccc(Cl)cc1)c1nc2ccccc2[nH]1", "survival": "57%"}, {"smiles": "Cc1ccc(C)c(N2CCN(C3(c4ccccc4)C(=O)c4ccccc4C3=O)CC2)c1", "survival": "98%"}, {"smiles": "CCn1ccc2cc(S(=O)(=O)N3CCC(C(=O)NCCc4ccccc4)CC3)ccc21", "survival": "102%"}, {"smiles": "CCOc1cc(C#N)c(NC(=O)Cn2nnc(-c3ccc(C)cc3)n2)cc1OCC", "survival": "42% (active)"}, {"smiles": "CCn1cc(C(=O)N2CCN(c3cc(Cl)ccc3C)CC2)c2cc(OC)c(OC)cc2c1=O", "survival": "64%"}, {"smiles": "CCCCNC(=O)CCC1N=C2c3ccccc3N=C(SCC(=O)NCCc3ccc(OC)c(OC)c3)N2C1=O", "note": "(stereo not given)", "survival": "64%"}, {"smiles": "CCOC(=O)c1c(C)[nH]c(C)c1S(=O)(=O)N1CCC(C(=O)N2CCN(c3ccccc3)CC2)CC1", "survival": "90%"}, {"smiles": "Cc1ccc2c(c1)c(=O)c(C(=O)c1ccc3c(c1)OCO3)cn2Cc1cccc(F)c1", "survival": "66%"}, {"smiles": "CCc1ccc(-c2nc3ccc(Br)cc3c(C(=O)O)c2C)s1", "survival": "39% (active)"}, {"smiles": "CCOc1ccc2c(c1)sc1nc(=O)n(-c3ccc(Cl)c(Cl)c3)c(=O)n12", "survival": "88%"}, {"smiles": "CNC(=O)COc1ccc(NC(=O)CCn2nc(-c3ccc(C)cc3)c3ccccc3c2=O)cc1", "survival": "73%"}, {"smiles": "CCC1CCCCN1CC(=O)N1CCCc2c1c(=O)oc1ccc(OCc3ccccc3)cc21", "note": "(stereo not given)", "survival": "18% (active)"}, {"smiles": "CCc1ccc2oc(-c3ccc(N)cc3)nc2c1", "survival": "34% (active)"}, {"smiles": "O=C(COc1ccc(F)cc1)NCc1ccc2c(c1)CCN2C(=O)c1ccccc1", "survival": "81%"}, {"smiles": "O=C(Nc1cccc(Cl)c1)C1CCN(c2nc3ccccc3nc2C(F)(F)F)CC1", "survival": "70%"}, {"smiles": "CCc1ccc(OCc2nc(-c3ccc(OC)c(OC)c3)no2)c(Br)c1", "survival": "33% (active)"}, {"smiles": "CCCCOc1ccc(C2c3c(oc4ccccc4c3=O)C(=O)N2c2nc(C)c(C(=O)OCC)s2)cc1OC", "note": "(stereo not given)", "survival": "55%"}, {"smiles": "CCOC(=O)c1c(NC(=O)COc2ccccc2F)sc2c1CCCC2", "survival": "67%"}, {"smiles": "Cc1cccc(NC(=O)NCCOCCn2c(=O)oc3ccccc32)c1C", "survival": "99%"}, {"smiles": "CCOc1ccc(CCNC(=O)c2cnc3c(-c4ccc(F)cc4)c(C)nn3c2C)cc1OCC", "survival": "134%"}, {"smiles": "Cc1cccc(-n2c3nc(=O)n(C)c(=O)c-3cc3ccc(Cl)cc32)c1C", "survival": "81%"}, {"smiles": "Cc1ccc(CNC(=O)CSCc2nc(-c3cccc(C)c3)oc2C)cc1", "survival": "-5% (active)"}, {"smiles": "CCN(C(=O)c1cn(CC(C)C)c(=O)c2cc(OC)c(OC)cc12)c1cc(OC)ccc1OC", "survival": "55%"}, {"smiles": "CCC(Sc1nc2ccncc2[nH]1)C(=O)Nc1cc(C)ccc1C", "note": "(stereo not given)", "survival": "132%"}, {"smiles": "COc1ccc(NC(=O)c2cc3c(-c4ccccc4F)nn(C)c3s2)c(OC)c1", "survival": "44% (active)"}, {"smiles": "COc1cc(NC(=O)CSc2ncc3c(n2)-c2ccc(Cl)cc2N(Cc2ccccc2)S3(=O)=O)cc(OC)c1", "survival": "55%"}, {"smiles": "FC(F)(F)c1nnc2c3ccccc3nc(-c3ccccc3)n12", "survival": "29% (active)"}, {"smiles": "Cc1cn2c(=O)cc(COC(=O)c3cccc(NC(=O)c4ccccc4Cl)c3)nc2s1", "survival": "102%"}, {"smiles": "COc1cccc(CNCc2cccn2-c2nnc(N3CCN(c4ccccc4)CC3)s2)c1", "survival": "79%"}, {"smiles": "O=C(NC1CCCC1)c1ccc2c(c1)N(Cc1ccc(F)cc1)C(=O)c1ccccc1S2", "survival": "81%"}, {"smiles": "O=C(NCCc1ccccc1Cl)c1ccc2c(c1)nc1n2CCCCC1", "survival": "80%"}, {"smiles": "CCCc1nn2c(=O)cc(COC(=O)c3ccc(NC(=O)c4cccs4)cc3)nc2s1", "survival": "69%"}, {"smiles": "CC(C)n1c(C(=O)OC(C(=O)NCc2ccco2)c2cccnc2)cc2sccc21", "note": "(stereo not given)", "survival": "88%"}, {"smiles": "COC(=O)Cc1c(C)nc2nc(-c3ccc(C)cc3)[nH]n2c1=O", "survival": "92%"}, {"smiles": "COc1ccc(OC)c(CCNC(=O)c2cc3c(-c4ccccc4F)nn(C)c3s2)c1", "survival": "54%"}, {"smiles": "CCOc1ccc(-n2c(SCC(=O)NCc3ccco3)nc3c([nH]c4ccccc43)c2=O)cc1", "survival": "37% (active)"}, {"smiles": "CCOc1ccc(-c2c(C)nn3c(C)c(C(=O)Nc4cccc(Cl)c4C)cnc23)cc1OCC", "survival": "76%"}, {"smiles": "COc1ccc(C(=O)NCCn2cc(SCC(=O)Nc3cccc(C)c3)c3ccccc32)cc1", "survival": "60%"}, {"smiles": "Cc1nc2ccc(S(=O)(=O)N(C)CC(=O)Nc3ccc(C(C)C)cc3)cc2s1", "survival": "113%"}, {"smiles": "CCOC(=O)C1CCN(c2nc3c(S(=O)(=O)c4ccc(Br)cc4)nnn3c3ccsc23)CC1", "survival": "76%"}, {"smiles": "c1ccc(Cn2ncc3c(N4CCCCC4)ncnc32)cc1", "survival": "77%"}, {"smiles": "Cc1ccc2c(c1)-c1ncc(C(=O)c3cc(Br)ccc3O)cc1CO2", "survival": "62%"}, {"smiles": "Cc1ccc(NS(=O)(=O)c2cn(C)c(C)n2)c(Br)c1", "survival": "69%"}, {"smiles": "COc1ccc(C)cc1NC(=O)c1ccc(NS(=O)(=O)c2c(C)noc2C)cc1", "survival": "83%"}, {"smiles": "COC(=O)c1cc2sccc2n1CC(=O)Nc1ccc(OC)c(OC)c1", "survival": "86%"}, {"smiles": "CN(C(=O)CSc1nc2ccc(NC(=O)CCc3ccccc3)cc2s1)c1ccccc1", "survival": "73%"}, {"smiles": "O=C(Cc1ccc(F)cc1)NCCc1csc(-c2cccc(F)c2)n1", "survival": "88%"}, {"smiles": "Cc1ccc(S(=O)(=O)C(CNC(=O)c2ccc(C(F)(F)F)cc2)c2ccco2)cc1", "note": "(stereo not given)", "survival": "130%"}, {"smiles": "COc1cc(C)ccc1OCCSc1nc2ccc(NC(=O)c3cccs3)cc2s1", "survival": "72%"}, {"smiles": "Cc1ccc(S(=O)(=O)NCc2nc(-c3cccc(C)c3)no2)cc1", "survival": "100%"}, {"smiles": "Cc1ccc(NC(=O)c2ccc(-c3cccc(Cl)c3C)o2)cc1", "survival": "1% (active)"}, {"smiles": "CCN1CCN(C(=O)c2ccc3c(c2)N(Cc2ccccc2)C(=O)c2ccccc2S3=O)CC1", "note": "(stereo not given)", "survival": "104%"}, {"smiles": "Cc1ccccc1OCCn1c(CCNC(=O)C(C)(C)C)nc2ccccc21", "survival": "82%"}, {"smiles": "CC(NC(=O)CN(c1ccc(Cl)cc1Cl)S(=O)(=O)c1ccccc1)c1ccccc1", "note": "(stereo not given)", "survival": "37% (active)"}, {"smiles": "COc1ccc(OC)c(C2CC(=O)Nc3c2c(=O)[nH]c2nc4ccccc4n32)c1", "note": "(stereo not given)", "survival": "164%"}, {"smiles": "COc1ccc(S(=O)(=O)NCCc2cn3ccsc3n2)cc1", "survival": "86%"}, {"smiles": "Cc1ccc(-n2ncc(C(=O)N3CCN(C4CCCCC4)CC3)c2C2CCN(C(=O)OC(C)(C)C)CC2)cc1C", "survival": "85%"}, {"smiles": "CCCCc1nn2c(=O)cc(COC(=O)c3ccccc3NC(=O)c3ccccc3OC)nc2s1", "survival": "84%"}, {"smiles": "O=C(Cn1cc(C(=O)c2ccco2)c2ccccc21)Nc1ccccc1Cl", "survival": "80%"}, {"smiles": "CCc1ccc2occ(CC(=O)Nc3ccc(OC)c(Cl)c3)c2c1", "survival": "88%"}, {"smiles": "CCC(=O)Nc1ccccc1-c1nc2ccccc2n(CC(=O)c2ccc(Cl)cc2)c1=O", "survival": "35% (active)"}, {"smiles": "Cc1ccc2oc(C(=O)Nc3sc4c(c3C(=O)NCc3ccccc3)CCCC4)cc(=O)c2c1", "survival": "66%"}, {"smiles": "CC(=O)N1c2ccccc2N(C)C(=O)C1(C)C", "survival": "88%"}, {"smiles": "COc1cccc(-c2nc(CS(=O)CC(=O)N3CCN(c4cccc(C(F)(F)F)c4)CC3)c(C)o2)c1", "note": "(stereo not given)", "survival": "0% (active)"}, {"smiles": "Cc1c(Cl)cccc1NC(=O)c1ccc2snnc2c1", "survival": "126%"}, {"smiles": "COc1cccc(NC(=O)c2c(-c3ccc(C)cc3)nnc3ccccc23)c1", "survival": "78%"}, {"smiles": "COCCN1C(=O)C(=O)/C(=C(/O)c2ccccc2)C1c1ccccc1", "note": "(stereo not given)", "survival": "102%"}, {"smiles": "COC(=O)c1ccc(NC(=O)c2cc(=O)c3ccc(C)cc3o2)cc1", "survival": "96%"}, {"smiles": "COc1ccccc1-c1cc(C(=O)Nc2c(C)nn(Cc3ccc(Cl)cc3)c2C)no1", "survival": "29% (active)"}, {"smiles": "CCCN1C(C(=O)c2ccccc2)=C(OC(=O)c2ccc(F)cc2)c2ccccc2S1(=O)=O", "survival": "31% (active)"}, {"smiles": "CCN(CC)c1ccc(NC(=O)CCS(=O)(=O)c2cccc3nsnc23)c(C)c1", "survival": "44% (active)"}, {"smiles": "CCOc1ccccc1NC(=O)Cn1c(=O)n(-c2ccc(Cl)cc2)c(=O)c2oc3ccccc3c21", "survival": "69%"}]}]}
